Test results: PubChem BioAssay (NCATS)
Records with an inconclusive call do not appear. The source made the active and inactive calls. The call rests on the fitted dose curve; in most records, active means well fitted curve in the direction sought with a large enough effect; inconclusive means small, poorly fitted or top-dose-only effect, or another doubt; inactive means no such curve, though single readings can be large; an effect the other way counts as inactive or inconclusive.

Experiments:
[1] = system: HEK293; assay: Cytotoxic Profiling of Annotated Libraries Using Quantitative High-Throughput Screening (AID 1296008); conditions: Five cell lines viability, CellTiter-Glo ATP luminescence, 48-72 h; max response: active compounds read low; further: nearly all actives have a fitted effect of over 60% in size
How it was run: (§1)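 Compounds were pin-transferred onto cells and incubated 48 or 72 hr at 37 degree Celsius, 95% humidity. CellTiter-Glo was added, plates sat 10 min at room temperature, then ATP-coupled luminescence was imaged as the viability read-out.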

[2] = system: HaCat; assay: as above; conditions: Five cell lines viability, CellTiter-Glo ATP luminescence, 48-72 h; max response: active compounds read low
How it was run: as §1

[3] = system: KB-3-1; assay: as above; conditions: Five cell lines viability, CellTiter-Glo ATP luminescence, 48-72 h; max response: active compounds read low
How it was run: as §1

[4] = system: NIH3T3; assay: as above; conditions: Five cell lines viability, CellTiter-Glo ATP luminescence, 48-72 h; max response: active compounds read low
How it was run: as §1

[5] = system: MCC-26; assay: qHTS assay to identify novel small-molecules to repurpose for Merkel cell carcinoma treatment (AID 1296009); conditions: MCC and control cell lines, CellTiter-Glo viability, 72 h; series mostly up to 46 µM; further: nearly all actives have a fitted effect of over 60% in size
How it was run: (§2)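 Viability readout: ATP luminescence (CellTiter-Glo) after 72 hr drug exposure at 37 degree celsius. Dose-response format was 8 points for NPC and 11 points for MIPE; data normalized to in-plate controls.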

[6] = system: MKL-1; assay: as above; conditions: MCC and control cell lines, CellTiter-Glo viability, 72 h; series mostly up to 46 µM
How it was run: as §2

[7] = system: MKL-2; assay: as above; conditions: MCC and control cell lines, CellTiter-Glo viability, 72 h; series mostly up to 46 µM
How it was run: as §2

[8] = system: UISO; assay: as above; conditions: MCC and control cell lines, CellTiter-Glo viability, 72 h; series mostly up to 46 µM
How it was run: as §2

[9] = system: WaGa; assay: as above; conditions: MCC and control cell lines, CellTiter-Glo viability, 72 h; series mostly up to 46 µM
How it was run: as §2

[10] = system: MCC-13; assay: as above; conditions: MCC and control cell lines, CellTiter-Glo viability, 72 h; series mostly up to 46 µM
How it was run: as §2

[11] = system: C33A; assay: Primary qHTS to identify gynecologic anti-cancer compounds using libraries of approved drugs and bioactive compounds (AID 1345084); conditions: Gynecologic cancer cell panel viability, ATPlite luminescence, 48 h; series mostly up to 57.5 µM; further: nearly all actives have a fitted effect of over 55% in size
How it was run: (§3)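 Cell viability after 48 h drug treatment, ATPlite luminescence readout; five doses.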

[12] = system: Es-2; assay: as above; conditions: Gynecologic cancer cell panel viability, ATPlite luminescence, 48 h; series mostly up to 57.5 µM
How it was run: as §3

[13] = system: HeLa; assay: as above; conditions: Gynecologic cancer cell panel viability, ATPlite luminescence, 48 h; series mostly up to 57.5 µM
How it was run: as §3

[14] = system: Hek293T; assay: as above; conditions: Gynecologic cancer cell panel viability, ATPlite luminescence, 48 h, control line for the selectivity index; series mostly up to 57.5 µM
How it was run: as §3

[15] = system: CRL-7250; assay: Cytotoxic Profiling of Annotated Libraries Using Quantitative High-Throughput Screening (AID 1296008); conditions: Five cell lines viability, CellTiter-Glo ATP luminescence, 48-72 h; max response: active compounds read low; further: nearly all actives have a fitted effect of over 60% in size
How it was run: as §1

[16] = system: CASKI; assay: Primary qHTS to identify gynecologic anti-cancer compounds using libraries of approved drugs and bioactive compounds (AID 1345084); conditions: Gynecologic cancer cell panel viability, ATPlite luminescence, 48 h; series mostly up to 57.5 µM; further: nearly all actives have a fitted effect of over 55% in size
How it was run: as §3

[17] = system: JEG-3; assay: as above; conditions: Gynecologic cancer cell panel viability, ATPlite luminescence, 48 h; series mostly up to 57.5 µM
How it was run: as §3

[18] = system: HACAT; assay: qHTS assay to identify novel small-molecules to repurpose for Merkel cell carcinoma treatment (AID 1296009); conditions: MCC and control cell lines, CellTiter-Glo viability, 72 h; at 44.8 µM (top of the series) unless noted; further: nearly all actives have a fitted effect of over 60% in size
How it was run: as §2

[19] = system: NIH3T3; assay: as above; conditions: MCC and control cell lines, CellTiter-Glo viability, 72 h; at 44.8 µM (top of the series) unless noted
How it was run: as §2
On the % scale 0 is the no-effect control and ±100 the full control effect; potency means the concentration at half of the fitted maximal effect.

CC(=O)NCC(=O)N1[C@H]2CC[C@H]1c1cc(Nc3ncc(C(F)(F)F)c(NC4CCC4)n3)ccc12
active: Potency [1] 5.26 µM | Potency [2] 0.132 µM | Potency [3] 1.66 µM | Potency [4] 1.32 µM | Potency [5] 3.72 µM | Potency [6] 0.209 µM | Potency [7] 23.5 µM | Potency [8] 7.43 µM | Potency [9] 0.264 µM

CC[C@]12C=CCN3CC[C@@]4(c5cc([C@@]6(C(=O)OC)C[C@H]7C[C@@H](C(C)(F)F)CN(Cc8c6[nH]c6ccccc86)C7)c(OC)cc5N(C)[C@H]4[C@@](O)(C(=O)OC)[C@H]1OC(C)=O)[C@@H]32
active: Potency [1] 0.0083 µM | Potency [3] 0.0105 µM | Potency [9] 0.0059 µM
inactive: max response [2] -0.147%

N#Cc1c(C2CCNCC2)cc(-c2c(O)cccc2OCC2CC2)nc1N
inactive: max response [2] -15.5% | max response [3] -14.2% | max response [4] -27% | Potency [10] | Potency [5] | Potency [6] | Potency [11] | Potency [12] | Potency [13] | Potency [14]
active: Potency [1] 20.9 µM

COc1cccc2c1C(=O)c1c(O)c3c(c(O)c1C2=O)C[C@@](O)(C(=O)CO)C[C@@H]3O[C@H]1C[C@H](N)[C@H](OC2CCCCO2)[C@H](C)O1 (some centres undefined)
active: Potency [1] 0.332 µM | Potency [2] 2.35 µM | Potency [3] 0.833 µM | Potency [4] 0.59 µM | Potency [10] 5.26 µM | Potency [5] 3.72 µM | Potency [6] 2.64 µM | Potency [8] 1.66 µM | Potency [9] 1.66 µM

NC(=O)Nc1sc(-c2ccc(F)cc2)cc1C(N)=O
active: Potency [1] 13.2 µM | Potency [2] 10.5 µM | Potency [3] 9.35 µM | Potency [8] 4.69 µM | Potency [9] 5.26 µM

CC(=O)O[C@@]12CO[C@H]1C[C@H](O)[C@@]1(C)C(=O)[C@H](O)C3=C(C)[C@@H](OC(=O)C(O)[C@@H](NC(=O)OC(C)(C)C)c4ccccc4)C[C@@](O)([C@@H](OC(=O)c4ccccc4)[C@@H]21)C3(C)C (some centres undefined)
inactive: max response [15] -64.7% | max response [4] -88.1% | Potency [6] | Potency [7] | Potency [8] | Potency [9]
active: Potency [3] 0.0526 µM

CC(=O)ON=C1C(c2c(O)[nH]c3cc(Br)ccc23)=Nc2ccccc21
inactive: max response [2] -13.8% | max response [3] -15.3% | Potency [10] | Potency [7]
active: Potency [1] 14.8 µM

O=C(Nc1cc2cc[nH]c2cn1)c1ccccc1
active: Potency [15] 18.7 µM | Potency [4] 13.2 µM | Potency [6] 14.8 µM | Potency [11] 1.41 µM | Potency [16] 1.78 µM | Potency [12] 1.58 µM | Potency [13] 1.41 µM | Potency [14] 2.24 µM | Potency [17] 1.12 µM

Cn1cc(C2=C(c3c4n(c5ccccc35)CCC(CN)C4)C(=O)NC2=O)c2ccccc21 (centres undefined)
active: Potency [1] 13.2 µM | Potency [2] 37.2 µM | Potency [3] 6.62 µM | Potency [4] 16.6 µM | Potency [6] 20.9 µM | Potency [7] 20.9 µM | Potency [9] 20.9 µM

C=C1C(=O)O[C@H]2[C@@H]1CCC(C)=CCC[C@@]1(C)O[C@@H]21
active: Potency [15] 11.8 µM | Potency [2] 20.9 µM | Potency [10] 16.6 µM | Potency [6] 7.43 µM | Potency [7] 1.87 µM | Potency [8] 14.8 µM | Potency [9] 7.43 µM

CN[C@H](CC(C)C)C(=O)N[C@H]1C(=O)N[C@@H](CC(N)=O)C(=O)N[C@@H]2C(=O)N[C@H]3C(=O)N[C@H](C(=O)N[C@H](C(=O)O)c4cc(O)cc(O)c4-c4cc3ccc4O)[C@H](O)c3ccc(c(Cl)c3)Oc3cc2cc(c3O[C@@H]2O[C@H](CO)[C@@H](O)[C@H](O)[C@@H]2O[C@H]2C[C@](C)(N)[C@H](O)[C@H](C)O2)Oc2ccc(cc2Cl)[C@H]1O
inactive: max response [1] -10.3% | outcome [2] | max response [3] 5.98% | max response [4] -4.89% | outcome [18] | Potency [10] | Potency [5] | Potency [6] | Potency [7] | Potency [8] | Potency [9]

C#C[C@]1(O)CC[C@@H]2[C@@H]3CCc4cc(O)ccc4[C@H]3CC[C@@]21C
active: Potency [3] 20.9 µM
inactive: max response [15] -14.3% | max response [4] -5.15% | Potency [10] | Potency [5] | Potency [6] | Potency [9]

N#CC(=Cc1ccc(O)c(O)c1)C(=O)NCc1ccccc1
inactive: max response [1] -6.05% | max response [2] -2.31% | outcome [3] | Potency [10] | Potency [5] | Potency [7]

C[C@]12CCC(=O)C=C1[C@@H]1CC1[C@H]1[C@H]3[C@@H]4C[C@H]4[C@@]4(CCC(=O)O4)[C@@]3(C)CC[C@H]12 (some centres undefined)
inactive: max response [15] 3.77% | max response [2] -9.69% | outcome [4] | Potency [10] | Potency [5] | Potency [6] | Potency [7] | outcome [19] | Potency [8] | Potency [9]

Cc1cc(Nc2ncc3c(n2)N(C)C(=O)N(c2cc(NC(=O)c4cccc(C(F)(F)F)c4)ccc2C)C3)n(C)n1
active: Potency [15] 0.469 µM | Potency [2] 0.833 µM | Potency [4] 1.32 µM | Potency [10] 2.09 µM | Potency [8] 0.526 µM

CN(C)CCN1C(=O)c2cccc3cc(N)cc(c23)C1=O
active: Potency [15] 10.5 µM | Potency [3] 16.6 µM | Potency [4] 3.32 µM | Potency [6] 14.8 µM | Potency [7] 18.7 µM | Potency [8] 7.43 µM | Potency [9] 9.35 µM
